Bioassay records as filed in PubChem.
L3MBTL1 block: qHTS Assay for the Inhibitors of L3MBTL1. Lethal(3)malignant brain tumor-like protein 1 (Homo sapiens), Q9Y468. AlphaScreen L3MBTL1–H3K9me1 peptide binding. Potency, µM (top dose mostly 57.1 µM), inactives show at the top dose activity, negative = inhibition, actives largely listed as inhibitors. actives 0.66% (n = 230,000). AID 485360, 2010; note: % is set by controls: 0 for no effect and ±100 for the full control effect; nearly all actives have a fitted effect of over 60% in size
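First, the protein-peptide complex forms for 30 min at room temperature (L3MBTL1 50 nM, biotinylated H3K9me1 peptide 75 nM). Next, compounds are pin-transferred and incubated 30 min. Finally, AlphaScreen beads are added and read after 30 min.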
BAZ2B block: qHTS Assay for Inhibitors of BAZ2B. actives 4.4% (n = 360,000). AlphaScreen BAZ2B-H3K14Ac peptide displacement. Bromodomain adjacent to zinc finger domain protein 2B (Homo sapiens), Q9UIF8. Potency, µM (top dose mostly 114 µM), for the others: top-dose activity change, negative = inhibition, actives largely listed as inhibitors; note: % is set by controls: 0 for no effect and ±100 for the full control effect; nearly all actives have a fitted effect of over 60% in size
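Complex of BAZ2B and biotin-H3K14Ac (50 nM apiece) forms over 30 min at RT, then faces library compounds up to 110 uM for another 30 min; AlphaScreen beads added, 20 min dark incubation, luminescence read.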
HP1b chromo inh: HTS for Inhibitors of HP1-beta Chromodomain Interactions with Methylated Histone Tails; Chromobox protein homolog 1 (Homo sapiens), P83916; AlphaScreen HP1-beta / biotin-H3K9me3 peptide binding; Potency, µM (series often up to 114 µM), inactives show at the top dose activity change, negative = inhibition, usual class: inhibitors; actives 0.56% (n = 390,000); note: nearly all actives have a fitted effect of over 70% in size
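Compound inhibition of the preformed complex between 50 nM HP1-beta and 50 nM biotinylated H3K9me3 peptide was read by AlphaScreen. Buffer was PBS pH 7.4 with 0.01% Tween-20. Incubations ran 30 min at room temperature, with 10 ug/mL donor/acceptor beads.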
Sfp PPTase inh: qHTS Assay for Inhibitors of Bacillus subtilis Sfp phosphopantetheinyl transferase (PPTase) | 4'-phosphopantetheinyl transferase ffp (Bacillus subtilis), Q9F4F7 | Biochemical Sfp PPTase activity, qHTS | Potency, µM, inactives show largest response in the series, negative = inhibition, actives largely listed as inhibitors | actives 3.5% (n = 310,000) | AID 1490, 2009;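 note: the enzyme is Sfp with the accession as filed and its product quenches rhodamine fluorescence; 0% = enzyme reaction without inhibitor and -100% = no enzyme wells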
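After 15 min at room temperature with compound, 15 nM Sfp received 5 uM rhodamine-CoA plus 12.5 uM BHQ-2-ybbR (50 mM Hepes pH 7.6, 10 mM MgCl2). Rate came from the fluorescence difference over 30 min, ex 525/em 598 nm.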
G9a block: qHTS Assay for Inhibitors of Histone Lysine Methyltransferase G9a. Histone-lysine N-methyltransferase EHMT2 (Homo sapiens), Q96KQ7. G9a H3K9 monomethylation, AlphaScreen, 2 h. Potency, µM (top dose mostly 102 µM), inactives show at the top dose activity, negative = inhibition, most hits filed as inhibitors. actives 8.8% (n = 350,000). AID 504332, 2011; note: % is set by controls: 0 for no effect and ±100 for the full control effect; nearly all actives have a fitted effect of over 75% in size
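Signal arises when biotinylated H3K9 peptide, once monomethylated, bridges streptavidin donor and antibody-captured acceptor beads. Enzyme at 20 nM was preincubated 15 min with test compounds; peptide 500 nM and SAM 20 uM then reacted for 2 h.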
JMJD2A Tudor: qHTS Assay for Inhibitors of JMJD2A-Tudor Domain. AlphaScreen JMJD2A-Tudor / H3K4me3 peptide binding. Potency, µM (doses to about 114 µM), for the others: at the highest dose activity change, negative = inhibition, actives largely listed as inhibitors. actives 4.4% (n = 390,000); note: % is set by controls: 0 for no effect and ±100 for the full control effect; nearly all actives have a fitted effect of over 50% in size
Target sequence (O75164 whole entry, looked up, the tested form may be a part): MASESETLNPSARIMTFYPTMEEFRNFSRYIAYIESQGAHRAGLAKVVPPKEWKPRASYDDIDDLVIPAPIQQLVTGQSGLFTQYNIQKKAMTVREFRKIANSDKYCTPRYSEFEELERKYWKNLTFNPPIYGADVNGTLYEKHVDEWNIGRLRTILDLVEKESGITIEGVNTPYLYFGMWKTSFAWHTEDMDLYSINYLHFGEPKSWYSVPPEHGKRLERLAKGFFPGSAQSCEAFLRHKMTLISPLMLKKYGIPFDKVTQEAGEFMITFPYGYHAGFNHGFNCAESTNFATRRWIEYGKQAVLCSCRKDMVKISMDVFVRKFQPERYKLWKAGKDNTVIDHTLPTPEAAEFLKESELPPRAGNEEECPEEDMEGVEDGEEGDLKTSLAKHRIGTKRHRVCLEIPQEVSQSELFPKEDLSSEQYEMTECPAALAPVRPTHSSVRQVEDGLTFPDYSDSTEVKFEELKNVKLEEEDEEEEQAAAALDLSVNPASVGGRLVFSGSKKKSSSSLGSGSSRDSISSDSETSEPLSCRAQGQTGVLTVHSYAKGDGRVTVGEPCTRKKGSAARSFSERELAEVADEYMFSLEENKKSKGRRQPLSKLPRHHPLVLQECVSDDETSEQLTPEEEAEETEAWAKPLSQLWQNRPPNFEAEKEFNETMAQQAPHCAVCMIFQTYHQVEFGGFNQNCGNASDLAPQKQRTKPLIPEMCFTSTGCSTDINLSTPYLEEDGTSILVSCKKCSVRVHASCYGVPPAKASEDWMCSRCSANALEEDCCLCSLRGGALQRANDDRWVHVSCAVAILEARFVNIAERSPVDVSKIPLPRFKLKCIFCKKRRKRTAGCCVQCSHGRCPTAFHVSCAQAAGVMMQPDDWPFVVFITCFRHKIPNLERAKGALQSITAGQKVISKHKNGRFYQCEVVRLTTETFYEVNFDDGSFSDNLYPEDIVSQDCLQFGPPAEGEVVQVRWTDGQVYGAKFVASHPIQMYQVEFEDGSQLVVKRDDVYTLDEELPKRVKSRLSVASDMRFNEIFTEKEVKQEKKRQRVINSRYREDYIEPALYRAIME
The depositor's hits bear a star; ? = inconclusive; nt = no result given; [ ] = dose if it differs, or a comment. Compounds with a hit are over-represented: about 12% of the library has one in this group of screens. Calls come from the whole dose curve; as a rule, active = well fitted curve in the direction sought with a large enough effect; inconclusive = small, poorly fitted or top-dose-only effect, or another doubt; inactive = no such curve, though single readings can be large; an effect the other way counts as inactive or inconclusive. Potency is the fitted concentration of half-maximal effect.

SMILES	L3MBTL1 block	BAZ2B block	HP1b chromo inh	Sfp PPTase inh	G9a block	JMJD2A Tudor
O=C(O)c1cccc(S(=O)(=O)Nc2ccccc2Cl)c1	nt	-2%	21%	4%	14%[59 µM]	-6%
C=CCOc1c(Br)cc(CNn2c(C)n[nH]c2=S)cc1OC	-8%	-30%	?	-14%	11µM*	89µM*
C[C@@H]1C(=O)O[C@H]2[C@H](O)[C@@]34[C@H]5CC(C(C)(C)C)[C@]36[C@H](OC(=O)[C@H]6O)O[C@]4(C(=O)O5)[C@@]12O (stereo partly specified)	nt	nt	nt	2%	nt	nt
O=C(Nc1ccc(F)cc1)c1cccc(N2CCCS2(=O)=O)c1	nt	1%	34%	nt	7%[59 µM]	2%
O=C(NCCc1ccccc1)c1ccncc1	4%	-18%	nt	7%	?	nt
O=C(CSc1nc2c(sc3ccccc32)c(=O)n1CCCC(=O)NC1CCCC1)Nc1ccc(F)cc1	nt	-14%	44%	nt	5%[59 µM]	9%
Cc1nc(-c2cccc(C(F)(F)F)c2)sc1C(=O)O	3%	?	3%	13%	56µM*	-9%
CN(C)c1ccc(CN(CC2CCCO2)C(=O)COc2ccc(Cl)cc2)cc1 (stereo unspecified)	nt	32µM*	?	nt	14µM*	45µM*
COc1ccccc1N1CCN(Cc2nc(N)nc(Nc3ccccc3)n2)CC1	-5%	-95%	14%	7%	79µM*	50µM*
Nc1sc(-c2ccccc2)cc1-c1n[nH]c(=S)n1C1CCCCC1	-4%	-4%	35%	-4%	4%[59 µM]	-16%
CCN(CC)C(=O)CSc1nnc2cc(C)c3ccccc3n12	nt	-7%	39%	4%	?	2%
CCOc1ccc(CNC(=O)Cn2ccc3cc(S(=O)(=O)N4CCCCC4)ccc32)cc1	nt	-20%	28%	nt	-5%[59 µM]	-9%
Cc1cccc(NC(c2cccc(Cl)c2)c2ccc3cccnc3c2O)n1 (stereo unspecified)	nt	10µM*	31%	nt	-41%[59 µM]	16µM*
C=CCOc1ccc(CC(=O)O)cc1Cl	nt	nt	nt	-8%	27%[59 µM]	nt
CCOc1ccc(CNS(=O)(=O)c2ccc(-c3cc(C(F)(F)F)on3)s2)cc1	nt	1%	30%	nt	-18%[59 µM]	-10%
CNCCOc1ccccc1C(C)(C)C	nt	?	-44%	?	13µM*	3.2µM*
CC(C(=O)N(C)Cc1ccccc1)N1CCN(C/C=C/c2ccccc2)CC1 (stereo unspecified)	-4%	35µM*	?	-13%	20µM*	1.6µM*
NC(=S)NNc1cccc(Cl)c1	nt	-2%	29%	40µM*	8.9µM*	?
COc1ccc(N2CCN(CC(=O)Nc3cc(C)cc(C)c3)CC2)cc1	-29%	?	-20%	12%	79µM*	?
Cc1ccc(S(=O)(=O)Nc2nc3ccccc3nc2NCc2ccco2)cc1	-2%	-8%	39%	-37%	?	-20%
O=C(COC(=O)c1cc(=O)[nH]c2ccccc12)NC(=O)c1ccccc1	3%	-7%	12%	nt	?	-17%
CN(CC(=O)Nc1ccc(F)c(Cl)c1)S(=O)(=O)c1ccc2c(c1)n(C)c(=O)c(=O)n2C	nt	-15%	10%[57 µM]	-3%	nt	-11%
COc1ccc(-c2csc(C3=C(O)CN(C(C)C)C3=N)n2)cc1OC	-25%	?	-4%	2%	?	?
O=C(Nc1nc(-c2ccc(Cl)s2)cs1)c1cccs1	-6%	-5%	-7%	?	50µM*	-28%
CCCCS(=O)(=O)N1C2=NC(C(=O)OC)=C(C(=O)OC)[C@@H]3Nc4ccccc4[C@]23C[C@H]1C(=O)OC	nt	nt	nt	-4%	nt	nt
